# In the supplement of paper PMC10849652:
# About 7,900 targets were measured; listed, in parts, are those with a hit and a random draw of the rest. About 0.6% of all pairs of compound and target were hits. A number with no mark means an inactive call.
# How the values were obtained:
# Experiment in all cases: log2 fold change, soluble protein after heating vs DMSO (PISA); higher = thermal stabilisation; K562 cells, 10 uM, 30 min; active = over 0.2 and 3.5 SD of the protein, either way, in both replicates (recomputed)
# [1] = compound: CC[C@@H]1C(=O)N(C)c2cnc(Nc3ccc(C(=O)NC4CCN(C)CC4)cc3OC)nc2N1C1CCCC1
# Procedure, shortened: (§1)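 For each measurement, 10 μM compound was applied for 30 min to K562 cells at 2×10^6 cells/mL. Aliquots were heated for 3 min across 48°C-58°C, pooled, and extracted in PBS with 0.5% NP-40 at 4°C; the supernatant after 21,000xg for 90 min was soluble protein. This was quantified by TMTpro 16plex LC-MS/MS with channel sums equalised, and thermal stability was reported relative to control samples from duplicates, on a log2 fold-change scale.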
# [2] = compound: CC[C@@H]1C(=O)N(C)c2cnc(Nc3ccc(C(=O)N[C@H]4CC[C@H](N5CCN(CC6CC6)CC5)CC4)cc3OC)nc2N1C(C)C [volasertib]
# Procedure, shortened: as §1
# [3] = compound: CC[C@H](C)N1C=C(C2=C(C=C(C=C21)C3=CN=C(C=C3)N4CCNCC4)C(=O)NCC5=C(C=C(NC5=O)C)C)C
# Procedure, shortened: as §1
# [4] = compound: CC[C@H](C)[C@@H](C(=O)N[C@@H]([C@@H](C)O)C(=O)N[C@@H](CC(C)C)C(=O)[C@]1(CO1)C)NC(=O)[C@H]([C@@H](C)CC)N(C)C(=O)C [epoxomicin]
# Procedure, shortened: as §1
# [5] = compound: CCn1c(C(=O)N(C2CC2)C2CC2)cc2c3c(ncn3C)c(Nc3cc(C)n(C)n3)nc21
# Procedure, shortened: as §1
# [6] = compound: CCn1cc(-c2ccnc3[nH]c(-c4cccc(CN(C)C)c4)cc23)c(-c2ccc(NC(=O)N(C)C)cc2)n1
# Procedure, shortened: as §1
# [7] = compound: CN(C)CC(=O)Nc1ccc2[nH]c(=O)c3ccccc3c2c1
# Procedure, shortened: as §1
# [8] = compound: CN(CCOC1=CC=C(C=C1)C[C@H]2C(=O)NC(=O)S2)C3=CC=CC=N3 (racemic) [rosiglitazone]
# Procedure, shortened: as §1
# [9] = compound: CN1C2=C(C3=C1C(=O)N(N=C3)CC4=CC(=CC=C4)N)SC(=C2)S(=O)C
# Procedure, shortened: as §1
# [10] = compound: CN1CCC(CNc2ccc3ncc(-c4cccc(OC(F)(F)F)c4)n3n2)CC1
# Procedure, shortened: as §1
# UniProt Q13535, sequence (Q13535 whole entry, looked up): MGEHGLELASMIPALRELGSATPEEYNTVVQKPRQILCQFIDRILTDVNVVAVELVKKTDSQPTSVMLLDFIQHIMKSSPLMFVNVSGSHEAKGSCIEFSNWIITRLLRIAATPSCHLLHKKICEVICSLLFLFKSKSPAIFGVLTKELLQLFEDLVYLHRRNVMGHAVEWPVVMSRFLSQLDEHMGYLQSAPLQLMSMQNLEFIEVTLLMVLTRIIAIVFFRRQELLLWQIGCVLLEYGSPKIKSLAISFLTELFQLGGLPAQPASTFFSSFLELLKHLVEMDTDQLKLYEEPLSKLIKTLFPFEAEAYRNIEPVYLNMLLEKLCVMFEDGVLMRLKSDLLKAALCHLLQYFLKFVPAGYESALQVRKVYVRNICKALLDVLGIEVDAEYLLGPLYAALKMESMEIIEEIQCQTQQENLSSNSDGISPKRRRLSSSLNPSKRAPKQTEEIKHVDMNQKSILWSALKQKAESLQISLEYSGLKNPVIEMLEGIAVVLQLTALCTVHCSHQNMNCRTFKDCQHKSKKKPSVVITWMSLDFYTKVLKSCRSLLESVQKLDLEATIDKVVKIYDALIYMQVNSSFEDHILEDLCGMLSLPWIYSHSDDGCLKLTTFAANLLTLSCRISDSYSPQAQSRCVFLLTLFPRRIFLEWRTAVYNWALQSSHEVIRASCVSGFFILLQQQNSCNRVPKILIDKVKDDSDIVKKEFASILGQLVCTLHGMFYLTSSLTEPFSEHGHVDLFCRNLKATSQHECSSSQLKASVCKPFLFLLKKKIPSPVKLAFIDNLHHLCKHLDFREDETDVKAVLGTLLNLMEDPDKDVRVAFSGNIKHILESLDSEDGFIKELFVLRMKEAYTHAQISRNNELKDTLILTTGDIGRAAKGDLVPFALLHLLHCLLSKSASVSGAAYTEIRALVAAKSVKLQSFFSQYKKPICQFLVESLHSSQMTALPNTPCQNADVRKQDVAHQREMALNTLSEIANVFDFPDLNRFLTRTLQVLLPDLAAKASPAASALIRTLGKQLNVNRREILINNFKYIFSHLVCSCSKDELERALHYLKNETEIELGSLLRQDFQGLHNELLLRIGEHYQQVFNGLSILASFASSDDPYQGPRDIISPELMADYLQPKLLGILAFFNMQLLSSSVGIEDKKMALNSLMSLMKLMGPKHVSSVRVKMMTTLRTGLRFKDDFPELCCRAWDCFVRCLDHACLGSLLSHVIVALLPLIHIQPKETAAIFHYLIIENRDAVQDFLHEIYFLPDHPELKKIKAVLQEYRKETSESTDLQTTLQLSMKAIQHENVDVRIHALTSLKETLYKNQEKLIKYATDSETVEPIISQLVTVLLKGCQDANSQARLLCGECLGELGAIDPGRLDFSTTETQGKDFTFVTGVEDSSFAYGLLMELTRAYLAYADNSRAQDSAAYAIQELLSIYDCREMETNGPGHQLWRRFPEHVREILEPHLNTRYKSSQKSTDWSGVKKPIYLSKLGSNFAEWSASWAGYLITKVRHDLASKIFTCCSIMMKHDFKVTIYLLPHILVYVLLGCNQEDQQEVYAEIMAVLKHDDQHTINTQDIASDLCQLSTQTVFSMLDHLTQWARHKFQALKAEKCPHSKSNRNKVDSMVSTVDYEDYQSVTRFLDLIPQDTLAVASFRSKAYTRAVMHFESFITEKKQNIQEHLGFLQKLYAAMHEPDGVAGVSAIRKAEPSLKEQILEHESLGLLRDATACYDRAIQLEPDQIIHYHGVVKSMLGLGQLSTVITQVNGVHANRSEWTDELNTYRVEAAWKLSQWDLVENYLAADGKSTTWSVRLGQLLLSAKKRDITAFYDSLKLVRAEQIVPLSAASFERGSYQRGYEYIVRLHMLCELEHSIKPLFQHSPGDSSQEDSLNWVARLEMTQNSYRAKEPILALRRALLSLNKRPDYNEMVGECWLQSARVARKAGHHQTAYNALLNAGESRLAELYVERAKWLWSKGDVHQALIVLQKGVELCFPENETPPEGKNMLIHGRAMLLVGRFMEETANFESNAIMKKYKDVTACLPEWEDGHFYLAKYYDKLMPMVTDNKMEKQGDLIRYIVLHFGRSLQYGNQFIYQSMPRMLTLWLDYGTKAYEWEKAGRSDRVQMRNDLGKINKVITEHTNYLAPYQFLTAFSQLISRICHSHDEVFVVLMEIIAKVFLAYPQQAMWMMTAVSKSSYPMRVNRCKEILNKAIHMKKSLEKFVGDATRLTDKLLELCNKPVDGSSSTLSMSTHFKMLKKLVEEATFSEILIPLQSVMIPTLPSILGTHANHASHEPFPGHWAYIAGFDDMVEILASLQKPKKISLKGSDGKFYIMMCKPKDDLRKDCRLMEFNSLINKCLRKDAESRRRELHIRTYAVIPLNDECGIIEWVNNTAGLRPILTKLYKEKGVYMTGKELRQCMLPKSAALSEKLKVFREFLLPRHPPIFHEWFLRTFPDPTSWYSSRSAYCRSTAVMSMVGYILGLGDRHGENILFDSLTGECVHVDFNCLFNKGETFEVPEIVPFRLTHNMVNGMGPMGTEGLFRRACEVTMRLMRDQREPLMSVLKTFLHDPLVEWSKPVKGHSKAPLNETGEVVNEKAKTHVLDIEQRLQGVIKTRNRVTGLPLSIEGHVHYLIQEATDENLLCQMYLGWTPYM
# UniProt Q9Y679, sequence (Q9Y679 whole entry, looked up): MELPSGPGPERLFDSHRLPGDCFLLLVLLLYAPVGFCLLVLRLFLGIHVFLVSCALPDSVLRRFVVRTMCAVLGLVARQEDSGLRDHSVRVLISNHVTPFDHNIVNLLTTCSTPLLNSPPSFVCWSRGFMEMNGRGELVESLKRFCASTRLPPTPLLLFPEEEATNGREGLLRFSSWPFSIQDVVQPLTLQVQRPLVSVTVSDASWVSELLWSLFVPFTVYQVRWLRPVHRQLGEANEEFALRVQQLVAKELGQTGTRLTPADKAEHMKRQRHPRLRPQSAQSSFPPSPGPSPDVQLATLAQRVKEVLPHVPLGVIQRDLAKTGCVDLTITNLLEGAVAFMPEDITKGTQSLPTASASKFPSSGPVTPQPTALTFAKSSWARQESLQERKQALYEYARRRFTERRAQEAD
# UniProt P00966, sequence (P00966 whole entry, looked up): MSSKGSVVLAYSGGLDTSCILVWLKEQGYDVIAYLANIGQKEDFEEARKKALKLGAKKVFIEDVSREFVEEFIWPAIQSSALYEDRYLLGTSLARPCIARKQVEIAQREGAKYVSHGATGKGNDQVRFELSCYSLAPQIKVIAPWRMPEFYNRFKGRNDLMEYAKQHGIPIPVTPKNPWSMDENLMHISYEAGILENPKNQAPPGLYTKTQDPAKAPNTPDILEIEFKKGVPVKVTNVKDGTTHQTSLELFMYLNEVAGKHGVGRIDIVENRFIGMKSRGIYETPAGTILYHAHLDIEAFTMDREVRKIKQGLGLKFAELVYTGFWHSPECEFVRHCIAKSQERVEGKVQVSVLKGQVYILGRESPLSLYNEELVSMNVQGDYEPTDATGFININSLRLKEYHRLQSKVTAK
# UniProt Q9BRQ8, sequence (Q9BRQ8 whole entry, looked up): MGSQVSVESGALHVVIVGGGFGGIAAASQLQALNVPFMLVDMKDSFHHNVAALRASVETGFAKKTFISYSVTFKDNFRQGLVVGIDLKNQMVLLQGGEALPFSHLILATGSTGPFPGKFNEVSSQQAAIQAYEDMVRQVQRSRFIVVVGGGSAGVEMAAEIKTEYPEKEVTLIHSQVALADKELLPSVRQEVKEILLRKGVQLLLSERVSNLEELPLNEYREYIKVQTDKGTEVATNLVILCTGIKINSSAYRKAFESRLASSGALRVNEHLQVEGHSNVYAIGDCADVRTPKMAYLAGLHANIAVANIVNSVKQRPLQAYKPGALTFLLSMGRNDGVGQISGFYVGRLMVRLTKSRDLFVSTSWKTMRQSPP
# UniProt Q14457, sequence (Q14457 whole entry, looked up): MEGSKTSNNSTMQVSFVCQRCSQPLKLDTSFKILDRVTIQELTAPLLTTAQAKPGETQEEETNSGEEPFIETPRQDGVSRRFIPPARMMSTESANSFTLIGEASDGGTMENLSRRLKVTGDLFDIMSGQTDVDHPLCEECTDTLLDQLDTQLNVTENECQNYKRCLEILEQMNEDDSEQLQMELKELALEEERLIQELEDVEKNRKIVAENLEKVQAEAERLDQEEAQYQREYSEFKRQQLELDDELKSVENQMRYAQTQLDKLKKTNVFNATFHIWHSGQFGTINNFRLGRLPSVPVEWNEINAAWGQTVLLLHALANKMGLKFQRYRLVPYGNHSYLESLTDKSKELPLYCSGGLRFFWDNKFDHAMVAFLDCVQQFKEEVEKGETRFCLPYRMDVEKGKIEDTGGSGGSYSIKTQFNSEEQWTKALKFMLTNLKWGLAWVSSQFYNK
# UniProt P30043, sequence (P30043 whole entry, looked up): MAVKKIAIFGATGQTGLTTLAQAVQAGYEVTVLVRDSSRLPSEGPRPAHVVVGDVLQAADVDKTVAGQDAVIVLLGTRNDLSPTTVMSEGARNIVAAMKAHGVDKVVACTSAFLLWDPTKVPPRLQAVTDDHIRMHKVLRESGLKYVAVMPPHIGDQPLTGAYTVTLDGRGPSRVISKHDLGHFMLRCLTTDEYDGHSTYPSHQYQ
# UniProt Q9NRZ7, sequence (Q9NRZ7 whole entry, looked up): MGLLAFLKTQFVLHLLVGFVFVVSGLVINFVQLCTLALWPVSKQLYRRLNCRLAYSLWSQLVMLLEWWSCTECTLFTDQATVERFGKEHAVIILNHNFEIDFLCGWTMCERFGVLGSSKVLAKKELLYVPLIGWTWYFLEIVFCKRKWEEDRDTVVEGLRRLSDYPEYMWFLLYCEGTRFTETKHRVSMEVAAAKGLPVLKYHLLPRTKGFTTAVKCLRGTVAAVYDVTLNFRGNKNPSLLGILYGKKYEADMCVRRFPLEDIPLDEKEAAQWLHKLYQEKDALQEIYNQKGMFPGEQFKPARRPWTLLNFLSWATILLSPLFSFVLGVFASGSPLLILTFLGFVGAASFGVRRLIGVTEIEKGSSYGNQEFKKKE
Target,log2 fold change [1],log2 fold change [2],log2 fold change [3],log2 fold change [4],log2 fold change [5],log2 fold change [6],log2 fold change [7],log2 fold change [8],log2 fold change [9],log2 fold change [10]
ACAD9 (UniProt Q9H845),0.03,0.024,-0.039,0.015,0.006,0.014,0.022,-0.016,-0.032,-0.002
BLOC1S3 (UniProt Q6QNY0),0.024,0.018,-0.04,-0.011,0.005,-0.017,0.058,0.048,-0.062,-0.01
ARAF (UniProt P10398),0.053,0.311,0.129,0.013,-0.041,-0.002,0.054,0.047,-0.025,-0.132
AP2A1 (UniProt O95782),0.076,-0.085,0.015,-0.011,0.022,-0.002,-0.041,-0.011,0.005,0
ASS1 (UniProt P00966),0.02,0.024,0.412,0.025,-0.024,0.04,-0.072,0.071,0.025,-0.005
ATP2A3 isoform 2 (UniProt Q93084),-0.142,-0.208,0.046,0.06,0.014,-0.047,-0.028,0.009,-0.016,0.028
AP2M1 (UniProt Q96CW1),0.072,-0.041,0,0.002,0.013,-0.006,-0.046,-0.018,0.023,0.006
AUP1 (UniProt Q9Y679),-0.132,-0.253,0.032,0.046,-0.002,-0.028,0.089,0.12,0.014,-0.24 (active)
ATL2 (UniProt Q8NHH9),0.031,0.037,0.066,0.092,-0.051,-0.127,0.028,0.017,-0.078,-0.032
AHSA1 (UniProt O95433),-0.085,-0.228 (active),0.038,0.023,0,-0.052,0,0.027,-0.06,0.038
ABCC5 (UniProt O15440),-0.075,0.027,0.023,-0.028,0.024,-0.031,-0.069,-0.003,0.028,0.075
ATP11A (UniProt P98196),0.266,0.058,-0.094,0.001,0.026,-0.022,0.031,0.045,-0.083,0.084
BZW1 isoform 3 (UniProt Q7L1Q6),-0.273,-0.82 (active),0.114,0.019,-0.128,-0.041,0.104,0.063,0.068,-0.33
ARMC10 (UniProt Q8N2F6),-0.062,-0.333 (active),0.075,0.022,-0.017,-0.008,0.062,0.015,0.002,-0.044
AHCYL1 (UniProt O43865),0.021,0.036,-0.099,-0.007,-0.027,-0.097,0.018,0.018,-0.115,-0.063
ADH5 (UniProt P11766),0.01,0.02,-0.024,-0.016,0.043,-0.001,-0.01,0.026,-0.052,-0.02

Target,log2 fold change [1],log2 fold change [2],log2 fold change [3],log2 fold change [4],log2 fold change [5],log2 fold change [6],log2 fold change [7],log2 fold change [8],log2 fold change [9],log2 fold change [10]
ATP6V1H (UniProt Q9UI12),-0.085,-0.093,0.069,0.098,0.041,-0.244 (active),0.012,0.048,-0.026,-0.069
BLVRB (UniProt P30043),0.008,0.046,0.012,0.161,0.023,-0.078,0.014,0.017,-0.049,0.127
ATP7B (UniProt P35670),-0.03,-0.043,0.06,0.103,0.061,-0.031,0.024,0.069,0.034,0.009
ARGLU1 (UniProt Q9NWB6),0.094,-0.004,0.033,-0.106,0.024,0.138,0.003,0.012,0.068,0
ANXA5 (UniProt P08758),-0.084,-0.214 (active),0.04,0.068,0.002,-0.041,0.012,0.007,-0.04,-0.042
ADPRHL2 (UniProt Q9NX46),-0.027,0.071,-0.028,0.145,-0.05,-0.093,0.116,0.002,-0.042,0.133
APPL1 (UniProt Q9UKG1),-0.149,-0.317 (active),0.058,-0.044,0.038,-0.021,0.02,0.044,-0.113,-0.065
ATP13A3 (UniProt Q9H7F0),-0.085,0.077,0.016,0,-0.014,-0.022,-0.012,0.128,-0.011,-0.401 (active)
BECN1 (UniProt Q14457),0.069,-0.003,0.029,0.07,0.053,-0.107,-0.003,0.013,0.024,0.009
ATR (UniProt Q13535),-0.063,-0.197,-0.02,0.048,-0.071,-0.041,0.052,0.049,-0.017,0
AGPAT3 isoform 3 (UniProt Q9NRZ7),-0.095,-0.211 (active),0.017,0.02,0.004,-0.082,0.012,0.011,-0.069,0.001
BRD8 (UniProt Q9H0E9),0.038,-0.044,-0.013,0.039,0.035,0.043,-0.044,0.003,0.025,-0.063
ARRDC1 (UniProt Q8N5I2),-0.063,-0.137,-0.09,-0.057,0.09,0,0.023,-0.072,-0.038,0.027
BRIP1 (UniProt Q9BX63),-0.067,0.008,-0.004,-0.008,-0.16,-0.122,-0.068,0.044,0.041,-0.084
AIFM2 (UniProt Q9BRQ8),0.002,-0.035,-0.058,-0.035,-0.025,-0.017,0.003,0.001,-0.069,0.068
